The target in assay [1] is Steroid hormone receptor ERR1 (Homo sapiens) (UniProt P11474). The assay is described as follows: ATG_ERRa_TRANS: Attagene TRANS-FACTORIAL HepG2 Assay for human Estrogen-Related Receptor alpha (ERRa) (AID 2282971). The following applies: HepG2 Attagene TRANS reporter, ERRa transactivation. In short, it runs like this:
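Reporter transcripts from ERRa-Gal4 chimera activity measured in transiently transfected human HepG2 cells 24 hours after dosing, using RT-PCR with 6-FAM primer extension, HpaI digestion and capillary electrophoresis; DMSO is baseline.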

Assay [2] is described as follows: BSK_3C_uPAR: BioMAP Diversity Plus: 3C Assay for Urokinase-type plasminogen activator receptor (uPAR) Biomarker Activity (AID 2282998; active = hit-call score of the fitted dose curve at least 0.9, where 1 is the maximum; inactive = score below 0.9). The following applies: BioMAP 3C HUVEC, uPAR biomarker ELISA; actives raise or lower the signal. In short, it runs like this:
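Readout: ELISA for surface uPAR. System: human umbilical vein endothelial primary cells, 24 h after chemical exposure. Analysis: bidirectional fit, DMSO baseline.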

Read-out in assay [3]: Monocyte Chemoattractant Protein-1 (MCP1), CCL2 (gene 6347)
Briefly: BSK_4H_MCP1: BioMAP Diversity Plus: 4H Assay for Monocyte Chemoattractant Protein-1 (MCP1) Biomarker Activity (AID 2283018; active = hit-call score of the fitted dose curve at least 0.9, where 1 is the maximum; inactive = score below 0.9). The following applies: primary human endothelial cells (HUVEC); actives raise or lower the signal. In short, it runs like this:
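HUVEC primary cells, 24 h post-dose, MCP-1 by ELISA. Gain or loss of signal fitted bidirectionally vs DMSO baseline. Cytotoxicity: SRB stain (0.1% after 10% TCA fixation), read 560 nm, parallel cultures.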

Read-out in assay [4]: Monokine induced gamma interferon (MIG), CXCL9 (gene 4283)
The assay is described as follows: BSK_3C_MIG: BioMAP Diversity Plus: 3C Assay for Monokine induced gamma interferon (MIG) Biomarker Activity (AID 2283021; active = hit-call score of the fitted dose curve at least 0.9, where 1 is the maximum; inactive = score below 0.9;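 as to AC50: MIG protein level measured by immunoassay in the treated endothelial cultures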). The following applies: primary human endothelial cells (HUVEC); actives raise or lower the signal. Put shortly:
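HUVEC, 3C system; 24 h chemical exposure; MIG by ELISA; bidirectional fit vs DMSO baseline.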

Read-out in assay [5]: Urokinase-type plasminogen activator receptor (uPAR), PLAUR (gene 5329)
The assay is described as follows: BSK_4H_uPAR: BioMAP Diversity Plus: 4H Assay for Urokinase-type plasminogen activator receptor (uPAR) Biomarker Activity (AID 2283030; active = hit-call score of the fitted dose curve at least 0.9, where 1 is the maximum; inactive = score below 0.9). The following applies: primary human endothelial cells (HUVEC); actives raise or lower the signal. Put shortly:
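uPAR level read by ELISA on HUVEC cultures (BioMAP 4H) 24 h post-dosing, analyzed for gain or loss relative to DMSO. Parallel SRB staining assessed overt cytotoxicity.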

Read-out in assay [6]: Plasminogen activator inhibitor-1 (PAI1), SERPINE1 (gene 5054)
The assay is described as follows: BSK_BE3C_PAI1: BioMAP Diversity Plus: BE3C Assay for Plasminogen activator inhibitor-1 (PAI1) Biomarker Activity (AID 2283037; active = hit-call score of the fitted dose curve at least 0.9, where 1 is the maximum; inactive = score below 0.9). To be noted: primary human bronchial epithelial cells; actives raise or lower the signal. Put shortly:
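ELISA read-out of PAI-1 from human bronchial epithelial primary cells, 24 h post-dosing; bidirectional curve fit vs DMSO baseline, gain or loss of signal scored.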

Read-out in assay [7]: Tissue plasminogen activator (tPA), PLAT (gene 5327)
Briefly: BSK_BE3C_tPA: BioMAP Diversity Plus: BE3C Assay for Tissue plasminogen activator (tPA) Biomarker Activity (AID 2283041; active = hit-call score of the fitted dose curve at least 0.9, where 1 is the maximum; inactive = score below 0.9;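 also: tPA level quantified by ELISA one day after compound addition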). To be noted: primary human bronchial epithelial cells; actives raise or lower the signal. Put shortly: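 ELISA read-out of tPA on human primary bronchial epithelial cells, 24 h post-dosing; bidirectional fit vs DMSO negative control/baseline.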

Read-out in assay [8]: Thrombomodulin, THBD (gene 7056)
Briefly: BSK_CASM3C_Thrombomodulin: BioMAP Diversity Plus: CASM3C Assay for Thrombomodulin Biomarker Activity (AID 2283051; active = hit-call score of the fitted dose curve at least 0.9, where 1 is the maximum; inactive = score below 0.9;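 also: thrombomodulin protein level measured by ELISA 24 h after dosing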). The following applies: primary human coronary artery smooth muscle cells; actives raise or lower the signal.

Assay [9] can be described thus: ACEA_ER_AUC_viability: ACEA Biosciences xCELLigence Real-Time Cell Analysis on Estrogen Receptor Agonism for Viability (AID 2283782).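 Also: hit means loss of impedance signal meaning reduced cell growth or viability.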 Put shortly:
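Viability endpoint: reduced impedance area under the curve relative to DMSO, recorded by real-time electrode sensing over ~80 h of continuous exposure. Duplicate plates of T47D in hormone-depleted medium; eight concentrations, 1:4 dilutions, 100 uM maximum.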

Assay [10] can be described thus: CCTE_Harrill_HTTr_Viability_MCF7: CCTE's 6-hour Cell Viability Assessment for the High-Throughput Transcriptomics (HTTr) Platform, in MCF-7 cells cultured in DMEM + 10% fetal bovine serum, Harrill Lab (AID 2284010; active = hit-call score of the fitted dose curve at least 0.9, where 1 is the maximum; inactive = score below 0.9). Put shortly: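 PI exclusion, high-content imaging; 8-pt dilution series, 6 h exposure; bidirectional fit vs DMSO (neg. ctrl/baseline); gain of signal = loss of membrane integrity.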

The target of assay [11] is Estrogen receptor beta (Homo sapiens) (UniProt Q92731). Briefly: OT_ER_ERbERb_0480: Odyssey Thera (OT) 8-hour HEK293T Protein-Complementation Assay for Estrogen Receptor-beta/-beta Homodimer (AID 2283357).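 Also: active means signal gain over DMSO baseline.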 Put shortly: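 ER-beta LBD homodimer PCA stably expressed in HEK293T; 8 h compound exposure, then formaldehyde fixation and Draq5 staining. Gain in nuclear/cytoplasmic fluorescence intensity versus DMSO vehicle, read on laser scanning cytometer.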

The target is the same in assay [12]. The assay is described as follows: OT_ER_ERbERb_1440: Odyssey Thera (OT) 24-hour HEK293T Protein-Complementation Assay for Estrogen Receptor-beta/-beta Homodimer (AID 2283380).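 Also: scored as signal increase over DMSO baseline for both agonists and antagonists.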 In short, it runs like this:
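Fluorescence increase, nuclear for agonists or whole-cell for antagonists, relative to DMSO vehicle, quantified by laser scanning cytometer after fixation and Draq5 staining. Readout from 24 h treatment of HEK293T cells carrying complementation-paired ER beta LBD (aa 310-547).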

Assay [13] has as its target Retinoic acid receptor RXR-alpha (Homo sapiens) (UniProt P19793). Briefly: OT_NURR1_NURR1RXRa_0480: Odyssey Thera (OT) 8-hour HEK293T Protein Complementation Assay for Nurr1/retinoid X receptor (RXR) (AID 2283385). Put shortly:
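Read-out: fluorescence from protein-fragment complementation between Nurr1 and RXRα in human HEK293T cells, 8 h after dosing. DMSO served as negative control; increased signal counted as activity.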

Assay [14] has as its target Peroxisome proliferator-activated receptor gamma (Homo sapiens) (UniProt P37231). Briefly: OT_PPARg_PPARgSRC1_1440: Odyssey Thera (OT) 24-hour Protein-Complementation Assay for Peroxisome Proliferator-activated Receptor Gamma/ SRC-1 Co-activator (AID 2283388).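 Also: nuclear to cytoplasmic ratio of reconstituted Venus YFP fluorescence in fixed imaged cells.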 Put shortly: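 Readout is the 488 nm N/C fluorescence ratio from fixed, Draq5-stained HEK293T cells after 24 h compound exposure. Cells carried transiently transfected PPARg and SRC-1 fused to Venus fragments, transfected 48 h before treatment.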

Assay [15] can be described thus: ACEA_AR_agonist_AUC_viability: ACEA Biosciences xCELLigence Real-Time Cell Analysis on Androgen Receptor Agonism for Viability (AID 2283775). Put shortly: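 Viability endpoint from xCELLigence impedance in 22Rv1 prostate cells at 80 h. Eight-point series, 100 uM maximum final.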
In assay [16] the target is Bile acid receptor (Homo sapiens) (UniProt Q96RI1). Briefly: ATG_FXR_TRANS: Attagene TRANS-FACTORIAL HepG2 Assay for Farnesoid X Receptor (FXR) (AID 2282979).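 Also: hits raise reporter mRNA above DMSO so AC50 marks FXR activation.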 To be noted: HepG2 Attagene TRANS FXR-GAL4 reporter transcription. In short, it runs like this:
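Reporter transcripts from transfected HepG2 cells were measured 24 h after dosing, using RT-PCR with capillary electrophoresis of 6-FAM-labelled fragments. The read-out reflects activity of exogenous FXR-Gal4 chimera on GAL4-UAS units, with induction relative to DMSO.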

Assay [17] has as its target Retinoic acid receptor RXR-alpha (Homo sapiens) (UniProt P19793). Briefly: OT_NURR1_NURR1RXRa_1440: Odyssey Thera (OT) 24-hour HEK293T Protein Complementation Assay for Nurr1/retinoid X receptor (RXR) (AID 2283386). In short, it runs like this:
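Fluorescence PCA read-out; HEK293T; 24 h post-dose; bait/prey fused to reporter fragments; gain-of-signal fit vs DMSO negative control.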

A short description of assay [18]: ACEA_AR_antagonist_AUC_viability: ACEA Biosciences xCELLigence Real-Time Cell Analysis on Androgen Receptor Antagonism for Viability (AID 2283776).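 Also: 22Rv1 human prostate cancer cells growing on impedance electrode plates; area under impedance growth curve at 80 h after dosing as viability; hits lower the growth signal relative to DMSO meaning cytotoxicity.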 Put shortly:
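Impedance read-out (RT-CES): area under growth curve at 80 h post-dose, loss of signal scored vs DMSO baseline. 22Rv1 cells; 8-pt 1:4 series, top 100 uM final, ≤0.5% DMSO; biological duplicate.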

Assay [19] in a line: ATG_ERE_CIS: Attagene CIS-FACTORIAL HepG2 Assay for Estrogen Response Element (ERE) (AID 2282940; active = hit-call score of the fitted dose curve at least 0.9, where 1 is the maximum; inactive = score below 0.9). To be noted: HepG2 ERE cis-reporter, Attagene RNA transcript; actives raise or lower the signal. Put shortly:
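Measuring endogenous transcription factor output, the assay doses transfected HepG2 cells for 24 hours and quantifies reporter transcripts by fluorescent RT-PCR and capillary electrophoresis, with DMSO as baseline.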

Assay [20] concerns the target Estrogen-related receptor gamma (Homo sapiens) (UniProt P62508). The assay is described as follows: ATG_ERRg_TRANS: Attagene TRANS-FACTORIAL HepG2 Assay for human Estrogen-Related Receptor gamma (ERRg) (AID 2282977).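 Also: hits increase reporter signal over DMSO so potencies reflect activators.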 The following applies: HepG2 Attagene TRANS reporter, ERRg transactivation. In short, it runs like this: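 Readout: fluorescent reporter-mRNA fragments resolved by capillary electrophoresis after RT-PCR and HpaI cut. Cells: transiently transfected HepG2 carrying GAL4-UAS reporters driven by exogenous NR-Gal4 chimeras, dosed 24 h. Activity fitted upward relative to DMSO baseline.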

Inconclusive results are not listed. The source made the active and inactive calls. The calls were made as follows, unless noted: active = hit-call score of the fitted dose curve at least 0.9, where 1 is the maximum; inconclusive = response in the unintended direction; inactive = score below 0.9.

The term AC50 denotes the concentration at which the activity in the assay is half-maximal.

Estrogen-related receptor gamma (Homo sapiens), sequence (P62508 whole entry, looked up, the tested form may be a part): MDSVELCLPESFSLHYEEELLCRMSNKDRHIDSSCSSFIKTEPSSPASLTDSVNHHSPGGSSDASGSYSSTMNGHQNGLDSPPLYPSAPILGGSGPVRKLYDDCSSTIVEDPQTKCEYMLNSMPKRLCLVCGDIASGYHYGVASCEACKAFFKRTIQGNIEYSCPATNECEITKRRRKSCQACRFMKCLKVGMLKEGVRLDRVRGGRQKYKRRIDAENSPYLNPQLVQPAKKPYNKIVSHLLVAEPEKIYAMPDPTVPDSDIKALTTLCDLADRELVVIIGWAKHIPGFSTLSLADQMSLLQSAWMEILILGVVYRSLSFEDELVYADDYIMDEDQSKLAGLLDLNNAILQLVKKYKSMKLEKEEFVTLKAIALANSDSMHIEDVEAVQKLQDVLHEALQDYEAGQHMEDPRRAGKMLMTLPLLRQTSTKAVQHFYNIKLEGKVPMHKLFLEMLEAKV
Steroid hormone receptor ERR1 (Homo sapiens), sequence (P11474 whole entry, looked up, the tested form may be a part): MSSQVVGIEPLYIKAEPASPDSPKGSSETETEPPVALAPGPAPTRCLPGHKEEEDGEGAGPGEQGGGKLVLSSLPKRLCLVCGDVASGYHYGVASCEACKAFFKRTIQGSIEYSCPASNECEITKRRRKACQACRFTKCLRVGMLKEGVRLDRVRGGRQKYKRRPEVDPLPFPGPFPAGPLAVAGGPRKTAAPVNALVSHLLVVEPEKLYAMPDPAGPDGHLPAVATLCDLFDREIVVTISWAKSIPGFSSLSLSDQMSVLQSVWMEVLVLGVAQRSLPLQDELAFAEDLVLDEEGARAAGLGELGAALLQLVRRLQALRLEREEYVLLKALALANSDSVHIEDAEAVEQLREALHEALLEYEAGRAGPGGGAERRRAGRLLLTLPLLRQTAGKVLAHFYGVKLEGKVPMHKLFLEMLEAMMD
Bile acid receptor (Homo sapiens), sequence (Q96RI1 whole entry, looked up, the tested form may be a part): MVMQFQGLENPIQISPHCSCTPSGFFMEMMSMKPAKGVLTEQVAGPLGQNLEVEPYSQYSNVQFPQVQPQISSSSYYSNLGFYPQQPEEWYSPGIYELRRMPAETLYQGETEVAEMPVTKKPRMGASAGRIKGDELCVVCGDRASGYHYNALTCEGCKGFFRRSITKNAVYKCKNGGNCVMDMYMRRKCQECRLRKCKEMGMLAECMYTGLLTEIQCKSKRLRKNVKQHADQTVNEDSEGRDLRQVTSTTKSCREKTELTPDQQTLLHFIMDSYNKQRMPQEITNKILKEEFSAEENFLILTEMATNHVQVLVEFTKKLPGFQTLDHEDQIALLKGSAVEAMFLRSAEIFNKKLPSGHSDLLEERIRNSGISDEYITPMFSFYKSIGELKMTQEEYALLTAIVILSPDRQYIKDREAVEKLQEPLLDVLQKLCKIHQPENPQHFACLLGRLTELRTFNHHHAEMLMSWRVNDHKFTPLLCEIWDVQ
Estrogen receptor beta (Homo sapiens), sequence (Q92731 whole entry, looked up, the tested form may be a part): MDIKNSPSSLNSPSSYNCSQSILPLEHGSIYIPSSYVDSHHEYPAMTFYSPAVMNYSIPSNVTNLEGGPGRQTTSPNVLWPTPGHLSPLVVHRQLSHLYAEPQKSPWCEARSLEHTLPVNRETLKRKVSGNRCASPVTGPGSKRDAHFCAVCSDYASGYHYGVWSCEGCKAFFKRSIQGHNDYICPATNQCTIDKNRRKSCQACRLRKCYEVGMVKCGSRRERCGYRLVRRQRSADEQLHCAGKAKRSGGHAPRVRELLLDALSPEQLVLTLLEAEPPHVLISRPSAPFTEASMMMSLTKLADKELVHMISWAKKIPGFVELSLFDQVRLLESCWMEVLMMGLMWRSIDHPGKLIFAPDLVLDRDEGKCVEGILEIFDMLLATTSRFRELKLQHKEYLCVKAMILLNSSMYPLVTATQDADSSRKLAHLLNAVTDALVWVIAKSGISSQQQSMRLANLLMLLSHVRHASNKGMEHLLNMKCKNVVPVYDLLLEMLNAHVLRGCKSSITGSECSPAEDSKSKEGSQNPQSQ
Retinoic acid receptor RXR-alpha (Homo sapiens), sequence (P19793 whole entry, looked up, the tested form may be a part): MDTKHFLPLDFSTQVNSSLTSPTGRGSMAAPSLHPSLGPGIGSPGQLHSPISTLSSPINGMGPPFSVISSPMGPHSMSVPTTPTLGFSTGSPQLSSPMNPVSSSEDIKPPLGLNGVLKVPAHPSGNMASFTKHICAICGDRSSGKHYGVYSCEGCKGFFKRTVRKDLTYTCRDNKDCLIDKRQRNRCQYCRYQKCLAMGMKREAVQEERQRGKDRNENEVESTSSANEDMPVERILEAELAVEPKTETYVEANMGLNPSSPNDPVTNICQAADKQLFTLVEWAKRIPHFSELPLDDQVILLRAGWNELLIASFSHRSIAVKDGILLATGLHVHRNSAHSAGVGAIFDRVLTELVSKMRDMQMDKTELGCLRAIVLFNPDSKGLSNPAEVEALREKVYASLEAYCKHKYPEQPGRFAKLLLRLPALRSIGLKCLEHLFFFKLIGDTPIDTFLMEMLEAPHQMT
Peroxisome proliferator-activated receptor gamma (Homo sapiens), sequence (P37231 whole entry, looked up, the tested form may be a part): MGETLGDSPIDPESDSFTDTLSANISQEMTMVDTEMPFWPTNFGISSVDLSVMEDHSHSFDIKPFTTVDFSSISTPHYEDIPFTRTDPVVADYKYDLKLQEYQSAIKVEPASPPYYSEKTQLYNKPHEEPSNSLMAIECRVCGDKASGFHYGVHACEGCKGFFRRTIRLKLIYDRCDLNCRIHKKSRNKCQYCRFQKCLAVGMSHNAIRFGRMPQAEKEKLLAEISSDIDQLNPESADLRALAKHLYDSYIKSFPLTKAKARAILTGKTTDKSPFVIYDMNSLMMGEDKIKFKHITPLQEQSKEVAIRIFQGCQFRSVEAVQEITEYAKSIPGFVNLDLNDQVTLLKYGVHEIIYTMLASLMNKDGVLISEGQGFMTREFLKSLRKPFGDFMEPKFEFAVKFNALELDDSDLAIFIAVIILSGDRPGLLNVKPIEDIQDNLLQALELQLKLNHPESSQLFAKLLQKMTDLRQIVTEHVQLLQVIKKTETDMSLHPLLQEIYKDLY

Regarding `O=P1(NCCCl)OCCCN1CCCl` (stereo not given), the compound was classed as inactive in assay [1], in [2], in [3], in assay [4], in [5] and in assay [6]. Also, the outcome in assay [7], in [8] and in [10] was inactive. The AC50 in [9] is 37.7 µM (active).
In the case of `Cc1ccc(C)c2ccccc12`, the result in [11], in [12], in assay [13], in assay [14], in assay [15] and in assay [9] was inactive.
Take `CCOP(=O)(OCC)Oc1ccc([N+](=O)[O-])cc1`: the compound was called inactive in assay [16], in assay [12], in assay [13], in [17], in assay [14] and in [10].
With `O=C1Nc2ccc(Cl)cc2C(c2ccccc2)=NC1O` (stereo not given), the compound was called inactive in assay [16], in assay [11], in assay [12], in assay [13], in [17] and in assay [14]. The result in [15] and in assay [18] was inactive.
For `CCOP(O)OCC`, the compound was called inactive in [11], in assay [12], in [17], in [14] and in assay [15].
With `CC(=O)c1cc2c(cc1C)C(C)(C)C(C)CC2(C)C` (stereo not given), the call in [16], in assay [17], in assay [14], in [15] and in [18] was inactive. Also, the AC50 was 5.28 µM (active) in assay [11], 12.5 µM (active) in [12], 82.1 µM (active) in assay [13] and 79.9 µM (active) in assay [9].
Turning to `CC(C)(C)C(=O)CCl`, the outcome in [19], in assay [1], in assay [20], in [2], in assay [3] and in [4] was inactive. Moreover, the result in assay [5], in [6], in assay [7], in [8] and in [9] was inactive.
On to `Cc1ccc(N(SC(F)(Cl)Cl)S(=O)(=O)N(C)C)cc1`, for which the compound was called inactive in [1] and in assay [20].
As for `c1ccc(Nc2ccc3ccccc3c2)cc1`, the AC50 was 8.6 µM (active) in assay [19]; 20 µM (active) in assay [2]; 30.7 µM (active) in assay [3]; 33 µM (active) in assay [4]; 31.3 µM (active) in [5]; 20 µM (active) in [6]. Besides, the AC50 in assay [8] is 8.69 µM (active). Also, the compound was called inactive in assay [1], in assay [16] and in assay [7].
Regarding `N#CCNCC#N`, the compound was called inactive in assay [19], in assay [20] and in assay [9].
For the compound `O=C(NC(=O)c1c(F)cccc1F)Nc1ccc(Oc2ccc(C(F)(F)F)cc2Cl)cc1F`, the compound was called inactive in [16], in assay [11], in assay [12], in assay [14], in [15] and in [18]. Moreover, the AC50 in [17] is 31.3 µM (active).
For `O=C(O)COc1ccccc1`, the call in assay [19] was inactive.
Consider `CCOP(=O)(OCC)OCC`, for which the outcome in assay [20], in assay [11], in assay [12], in [13], in assay [14] and in assay [15] was inactive. Also, the result in [9] was inactive.

The values are drawn from PubChem BioAssay (EPA / NIEHS).
